Screening results (PubChem)
TWEAK-Fn14 inh – TWEAK-Fn14 signaling inhibition. TWEAK-stimulated Fn14 reporter cells, luciferase luminescence, 8 h. inhibition, % at 10 µM. hit rate 2% among 360,000; in the data active = inhibition above about 50%
EWS-Fli inh – blocks EWS/Fli oncoprotein-driven transcription; hit rate 0.67% among 350,000; inhibition, % at 12.6 µM; AID 651661; A673 NR0B1-luciferase reporter, viability-normalised;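 active = mean inhibition of at least 50% after viability correction, with every replicate also passing that limit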;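 also: firefly luciferase signal divided by Alamar Blue viability fluorescence both relative to DMSO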
LGR2 antag – blocks bursicon-induced cAMP signaling via Drosophila LGR2 | HEK293 LGR2, CRE-luciferase, bursicon-stimulated, 4 h | inhibition, % at 9.99 µM | hit rate 0.35% among 380,000;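 active = drop in luminescence signal, shown as inhibition above about 50% in the replicate tests, limit read from the data, passing the limit was not always enough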;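 also: agonist challenge used bursicon conditioned medium at about half maximal strength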
LMP1 NFkB inh – inhibitors of Epstein-Barr LMP1-induced NF-kappaB reporter; AID 504558; inhibition, % at 12.5 µM; hit rate 0.69% among 350,000; LMP1-induced NF-kappaB luciferase reporter cells, luminescence; in the data active = inhibition above about 41%;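 also: 0% = neutral control wells and 100% = reference inhibitor control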
TROY NFkB inh – blocks TROY-dependent signaling in reporter cells; Q293 LMP1-TROYcd NF-kB luciferase reporter, 4 h; inhibition, % at 10 µM; hit rate 0.98% among 360,000;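 active = compounds whose plate-normalised and pattern-corrected inhibition of the luciferase reporter signal at the single screening dose is 50% or more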
* marks the source's active call; other numbers are inactive results; . = not tested or not shown. Compounds with a hit are over-represented: about 2.5% of the library has one in this group of screens.

SMILES	TWEAK-Fn14 inh	EWS-Fli inh	LGR2 antag	LMP1 NFkB inh	TROY NFkB inh
CCC(C)(C)C1CCc2[nH]nc(C(=O)NC3CCCC3)c2C1 (configuration not stated)	-12.8	2.0	.	3.6	-46.8
COC(=O)c1c(C)[nH]c(C(=O)/C=C/c2ccccc2Cl)c1C	89.5*	-33.4	-60.1	-25.8	-18.8
O=C(C[C@@H]1CC[C@@H](NS(=O)(=O)c2ccc(F)cc2)[C@@H](CO)O1)NCCN1CCCCC1	.	1.1	5.2	.	.
Oc1ccc(CCNc2c3ccccc3nc3ccccc23)cc1O	-25.7	70.5*	38.8	-9.2	-28.9
CC(C)NC(=O)Nc1cccc2c1O[C@@H](CN(C)Cc1ccc(-c3ccccc3)cc1)[C@@H](C)CN([C@H](C)CO)C2=O	.	0.5	-1.2	.	.
CC(C)Cn1c(C(C)C)nc([N+](=O)[O-])c1Sc1ccc(Cl)cn1	18.1	.	.	-0.8	-7.5
Nc1ncnc(NCc2ccc(F)cc2)c1[N+](=O)[O-]	59.6*	-1.8	2.6	23.3	13.7
CC(C)(C)c1ccc(C(=O)c2c[nH]c(C(=O)O)c2)cc1	50.4*	-107.1	-68.7	-15.1	13.9
CC1(C(=O)Nc2ccc3c(c2)OCCO3)CCN1C(=O)C1(c2ccc(Cl)cc2)CCC1 (configuration not stated)	1.5	2.2	11.3	.	9.8
Cc1ccc(NC(=O)CN(C)C(=O)Cn2ncc(Cl)c(Cl)c2=O)cc1	95.7*	.	8.8	88.1*	31.3
COc1ccc([C@@]23Oc4cc(OC)cc(OC)c4[C@]2(O)[C@H](O)[C@H](C(=O)N(C)C)[C@H]3c2ccccc2)cc1	87.4*	23.0	99.2*	81.8*	33.8
S=c1[nH]nc(-c2ccc(Cl)cc2Cl)n1-c1ccc2c(c1)OCCO2	-23.3	-6.2	.	-9.1	-27.1
CC(C)(S)[C@@H](N)C(=O)O	-0.1	-4.9	9.3	55.0*	3.0
CC1CCN(CCn2c(=S)[nH]c3cc4c(cc3c2=O)OCO4)CC1	-1.5	11.4	-4.2	-2.3	-4.1
O=C(NCC[C@@H]1CC[C@@H](NC(=O)c2ccc3c(c2)OCO3)[C@H](CO)O1)Nc1ccc(Cl)cc1	.	-83.2	-84.9	.	.
C[C@H]1CN([C@@H](C)CO)S(=O)(=O)c2ccc(C#Cc3ccc(F)cc3)cc2O[C@@H]1CN(C)C(=O)CN(C)C	.	66.9*	5.9	.	.
CCCNC(=O)c1nnsc1S(=O)c1ccc(Cl)cc1 (configuration not stated)	71.7*	40.7	102.8*	1.9	59.0*
C#CCn1cc(/C=N/Nc2nc3ccccc3[nH]2)c2ccccc21	53.1*	.	-55.8	-13.9	-3.6
CO[C@@H]1CN(C)C(=O)c2cc(NC(=O)C3CC3)ccc2OC[C@@H](C)N(C(=O)CN2CCOCC2)C[C@H]1C	.	-0.9	-7.5	.	.
Cc1ccc(S(=O)(=O)N(C)C[C@@H]2OCCCC[C@H](C)Oc3ccc(NC(=O)Nc4c(C)noc4C)cc3C(=O)N([C@@H](C)CO)C[C@H]2C)cc1	.	17.4	-17.2	.	.
COc1ccc(S(=O)(=O)Nc2cccc3c2O[C@@H](CN(C)Cc2ccc(C(=O)Nc4ccccc4N)cc2)[C@@H](C)CN([C@H](C)CO)C3=O)cc1	.	-8.7	23.3	.	.
Cc1cc(O)c(C(=O)/C=C/c2cccc([N+](=O)[O-])c2)c(=O)o1	-18.9	0.5	.	-6.0	-1.9
CC(=O)c1cccc(Nc2c3c(nc4ccccc24)CCC3)c1	3.5	56.5*	-5.7	15.0	-6.9
CCOC(=O)NC1CCc2cc(OC)c(OC)c(OC)c2-c2ccc(OC)c(=O)cc21 (configuration not stated)	0.5	47.5	20.6	-3.3	11.8
C=CCn1c(O)c(N=NC(=S)Nc2ccccc2F)c2cc(S(=O)(=O)N3CCOCC3)ccc21	-8.3	34.9	-6.2	51.9*	-4.8
SMILES	TWEAK-Fn14 inh	EWS-Fli inh	LGR2 antag	LMP1 NFkB inh	TROY NFkB inh
COc1ccccc1-c1cn(CC[C@@H]2CC[C@H](NC(=O)c3cnccn3)[C@@H](CO)O2)nn1	.	.	21.3	.	.
CC(=O)OC1CCC2(C)C(CCC3C4CC=C(C(C)=O)C4(C)OC(=O)CC32)C1 (configuration not stated)	102.1*	15.2	106.6*	79.3*	42.7
CSC(=Nc1ccccc1)N=C(SCc1ccccc1)N(C)C	80.5*	56.8*	76.0*	-23.8	44.6
CC(C)Oc1ccc(CSC(=N)N)cc1	65.0*	.	.	-5.0	-2.4
COc1ccc(/C=C2\SC(=S)N(CCCC(=O)Nc3ccccn3)C2=O)cc1OC	52.2*	.	6.5	0.9	24.1
CC(=O)NC1C(O)OC(CO)C(O)C1O (configuration not stated)	-6.8	-1.1	2.5	79.7*	-0.6
CC(C)NC(=O)N(C)C[C@H]1OCCCC[C@H](C)Oc2ccc(NS(=O)(=O)c3cccs3)cc2C(=O)N([C@@H](C)CO)C[C@@H]1C	.	-9.5	10.8	.	.
C=CCn1c(C)cc(C2=NNC(=Nc3ccc(C)cc3)SC2)c1C	-5.6	-5.3	-27.0	-13.4	-24.3
CN(C)C(=O)C[C@H]1C[C@@H]2c3cc(NC(=O)Nc4ccc(F)cc4)ccc3O[C@@H]2[C@@H](CO)O1	.	-0.5	-2.0	.	.
CC(=O)NC(=O)c1ccc(-c2ccc(Cl)cc2)o1	-9.8	-37.7	.	-15.1	-47.0
COc1ccc(/C=C2/SC(=S)N(CCCC(=O)Nc3cccc(O)c3)C2=O)cc1	-16.4	-3.2	-1.3	5.2	-17.6
CCOc1cccc2sc(N(CCCN(C)C)C(=O)c3ccc(C(=O)c4ccccc4)cc3)nc12	92.2*	.	1.6	-11.4	-22.1
